Compound activity: PubChem BioAssay, National Center for Advancing Translational Sciences (NCATS)
Most compounds without a hit are left out; they make up all but 3.2% or so of the library.
RE007 growth inh: qHTS Assay for Inhibitors of the HIV-1 protein Vpr. S. pombe RE007 Vpr strain, BacTiter-Glo ATP luminescence, 24 h. Potency, µM (titrated, usually from 92.2 µM), for inactives: top-dose activity change, negative = less growth, usual class: inhibitors. 0.21% of 360,000 active. AID 651644, 2012; active means well fitted falling curve with a large enough effect; inconclusive means small, poorly fitted or top-dose-only effect; inactive means no such curve, though single readings can be large or run the other way; further: nearly all actives have a fitted effect of over 50% in size
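Fission yeast strain RE007, carrying one chromosomally integrated HIV-1 vpr copy, was seeded at OD 0.01 in PMG+AL medium with 23 nL pinned compound. After 24 h at 30 °C and 99% humidity, viability was read by BacTiter-Glo luminescence.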
AmpC detergent: qHTS Inhibitors of AmpC Beta-Lactamase (assay with detergent). P00811. 0.041% of 370,000 active. AID 485294, 2010. AmpC hydrolysis of nitrocefin, absorbance 480 nm, 0.01% Triton. Potency, µM (top dose mostly 114 µM), without a hit: at the highest dose activity change, negative = inhibition, hits mostly inhibitors;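 further: 0% = no-compound wells and -100% = no-enzyme wells; nearly all actives have a fitted effect of over 25% in size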
Target sequence (P00811 whole entry, looked up): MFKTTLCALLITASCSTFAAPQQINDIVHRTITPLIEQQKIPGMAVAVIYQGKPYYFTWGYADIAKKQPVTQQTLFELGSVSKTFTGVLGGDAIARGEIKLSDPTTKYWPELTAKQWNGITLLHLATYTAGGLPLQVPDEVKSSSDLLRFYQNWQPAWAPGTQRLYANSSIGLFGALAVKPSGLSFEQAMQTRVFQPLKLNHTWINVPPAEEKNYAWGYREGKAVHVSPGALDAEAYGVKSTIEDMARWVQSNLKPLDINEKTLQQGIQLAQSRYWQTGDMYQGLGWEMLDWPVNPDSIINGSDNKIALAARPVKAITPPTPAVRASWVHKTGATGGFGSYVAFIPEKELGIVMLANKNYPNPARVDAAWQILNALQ
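AmpC (5.3 nM in the dispensed reagent) in 20 mM phosphate pH 7.0 with 0.01% (detergent screen) or 0.0001% Triton X-100 was preincubated with compounds for 15 min at room temperature. Nitrocefin was then added from an 800 uM solution, and hydrolysis was followed at 480 nm.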
AmpC no deterg: qHTS Inhibitors of AmpC Beta-Lactamase (assay without detergent). P00811. AmpC nitrocefin hydrolysis, absorbance 480 nm, 0.0001% Triton. Potency, µM (titrated, usually from 57.1 µM), for the others: at the highest dose activity change, negative = inhibition, usual class: inhibitors. 0.52% of 330,000 active. AID 485341, 2010;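 further: plate controls were no compound for no effect and no enzyme for full effect; nearly all actives have a fitted effect of over 20% in size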
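AmpC (5.3 nM in the dispensed reagent) in 20 mM phosphate pH 7.0 with 0.01% (detergent screen) or 0.0001% Triton X-100 was preincubated with compounds for 15 min at room temperature. Nitrocefin was then added from an 800 uM solution, and hydrolysis was followed at 480 nm.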
AMA1-RON2 inh: qHTS for Inhibitors of AMA1-RON; Towards Development of Antimalarial Drug Lead: Primary Screen; Plasmodium falciparum AMA1 (3D7) - RON2 peptide interaction; AlphaScreen AMA1-biotinylated RON2 peptide binding; Potency, µM (doses to about 58.2 µM), for inactives: top-dose activity change, negative = inhibition, hits mostly inhibitors; 0.2% of 360,000 active; AID 720542, 2013;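 further: 0% = vehicle wells and -100% = peptide control; nearly all actives have a fitted effect of over 45% in size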
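AMA1 (3D7) with his tag at 25 nM final met compounds first, then biotinylated RON2 peptide at 25 nM; detection used donor plus acceptor beads, 10 µg/mL apiece, read by AlphaScreen after 30 min at room temperature.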
Sm TGR inh: qHTS Assay for the Inhibitors of Schistosoma Mansoni Peroxiredoxins; Schistosoma mansoni thioredoxin glutathione reductase (TGR), Q962Y6; purified TGR, DTNB reduction, TNB absorbance 405 nm; Potency, µM (series often up to 114 µM), for inactives: at the top dose activity change, negative = inhibition, usual class: inhibitors; 3% of 360,000 active; AID 485364, 2010; further: nearly all actives have a fitted effect of over 60% in size
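First, TGR (20 nM dispensed) and NADPH were mixed with compound. Second, a 15 min room-temperature incubation followed. Third, further NADPH and then DTNB were added to start the reaction. Finally, TNB absorbance was monitored kinetically.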
Numbers without * were called inactive; u = inconclusive; x = not tested or not shown; [ ] = dose if it differs, or a comment. Unless noted, the call rests on the fitted dose curve; in most records, active means well fitted curve in the direction sought with a large enough effect; inconclusive means small, poorly fitted or top-dose-only effect, or another doubt; inactive means no such curve, though single readings can be large; an effect the other way counts as inactive or inconclusive. Unless noted, on the % scale 0 is the no-effect control and ±100 the full control effect; potency means the concentration at half of the fitted maximal effect.

SMILES | RE007 growth inh | AmpC detergent | AmpC no deterg | AMA1-RON2 inh | Sm TGR inh
Fc1ccc(C2=NN(c3ccccc3)C(c3ccco3)C2)cc1 (stereo not given) | -15% | 9% | -16% | 145% | 0%
CCn1cc(C(=O)N(C)Cc2ccccc2)c(=O)c2cc(S(=O)(=O)N3CCCCC3)ccc21 | x | -2% | x | x | 0%
Fc1ccc(C(c2nnnn2C2CCCC2)N(Cc2ccco2)CC2CCCO2)cc1 (stereo not given) | -19% | 0% | 22% | -9% | -11%
CC(C)(C)NC(=O)C(c1ccncc1)N(Cc1cccs1)C(=O)Cn1nnc(-c2cccs2)n1 (stereo not given) | -5% | -2% | 64% | -4% | 50µM*
O=c1c2ccccc2nc(/C=C/c2cccnc2)n1Cc1ccccc1 | 7% | -6% | 26% | 32µM* | -4%
COc1ccc(OC)c(CCNC(=O)CCCn2c(=O)c3cccn3c3ccc(F)cc32)c1 | x | 16% | x | x | 2%
COCCn1c(C)cc(O)c(C(c2ccccc2)N2CCC(C)CC2)c1=O (stereo not given) | x | 1% | x | x | 22µM*
C/C(=N\O)C1(C)N(O)C(C)(C)C(c2ccc(F)cc2)=[N+]1[O-] (stereo not given) | -7% | -13% | -10% | 12% | 1%
COc1cccc(N=Cc2nc(-c3ccccc3)oc2OC(C)=O)c1 | 3% | -1% | -24% | 6% | 10µM*
CCOc1ccc(C(=O)Nc2cccc(NC(=O)c3ccc(C(C)(C)C)cc3)c2)cc1Br | x | 12% | x | x | 14%
O=C1CC(c2ccccc2)CC(=O)C1CS(=O)(=O)c1ccccc1 (stereo not given) | 1% | -3% | -28% | -12% | 0.71µM*
Cn1nnnc1Sc1ncnc2scc(-c3ccccc3C(F)(F)F)c12 | x | 0% | -9% | x | 4µM*
COc1ccc(-c2noc(-c3ccc(NC(C)c4ccccc4)c([N+](=O)[O-])c3)n2)cc1OC (stereo not given) | x | 10% | x | x | -9%
Cc1cc(OCC(=O)Nc2ccc(C(=O)OC3CCCCC3)cc2)ccc1Cl | x | -9% | x | x | -2%
O=C(CSc1nc(-c2ccc(F)cc2)[nH]c1-c1ccccc1)NCC1CCCO1 (stereo not given) | x | -1% | x | x | 1%
Cc1nc2c(C(=O)NC(C)c3ccccc3)cnn2c(C)c1Cc1ccccc1 (stereo not given) | x | -2% | x | x | 10%
Cc1cccc(N(C)C(=O)CCS(=O)(=O)c2ccc3c(c2)n(C)c(=O)c(=O)n3C)c1 | x | 1% | x | x | 9%
COC(=O)CN1C(=O)[C@H]2[C@@H](c3ccc(C)o3)N3C(=O)CN(Cc4ccc(-c5ccccc5)cc4)C(=O)[C@@]3(C)[C@H]2C1=O | -5% | -4% | 256% | -2% | 10µM*
Cc1ccccc1N1C(=O)C2ON(c3ccccc3)C(c3ccco3)C2C1=O (stereo not given) | 8% | 1% | -3% | 0% | 50µM*
Cc1ccccc1NC(=O)CSc1n[nH]c(-c2ccccn2)n1 | 7% | 0% | -10% | 8.9µM* | -13%
COC(=O)C1=C(C)N(Cc2ccccc2)C(=S)N[C@H]1c1ccc(Br)cc1 | -5% | -7% | -46% | 89% | 13%
COc1cccc(CNCc2c(C(=O)O)c(C)n(Cc3ccc(F)cc3Cl)c2C)c1OC | x | 22% | x | x | -15%
COc1ccc(CNC(=O)[C@H](Cc2ccccc2)NC(=O)C2CCNCC2)cc1 | 9% | -4% | 4% | 12% | 32µM*
CC(=O)N(Cc1ccccc1)c1ncc2c(n1)c(=O)c(C#N)c1ccccn12 | 0% | -10% | -32% | -5% | 45µM*
Cc1ccc(S(=O)(=O)c2cn(Cc3ccccc3)c3cc(N4CCOCC4)c(F)cc3c2=O)cc1 | x | -1% | x | x | 1%
SMILES | RE007 growth inh | AmpC detergent | AmpC no deterg | AMA1-RON2 inh | Sm TGR inh
CCOc1ccc(CCNC(=O)CCn2c(=O)c3cccn3c3cccnc32)cc1 | x | -6% | x | x | 1%
CN(C)c1cc(-c2ccc(Cl)c(Cl)c2)oc(=O)c1Cl | 7% | -5% | -8% | 11% | 40µM*
Oc1ccc(/C=N/n2cc(-c3ccccc3)[nH]c2=S)cc1 | 1% | u | 32µM* | 92% | -1%
CC(=O)c1c(C)oc2ccc(N(C(C)=O)S(=O)(=O)c3ccc(Cl)c([N+](=O)[O-])c3)cc12 | 21% | -13% | -20% | 2% | 2.2µM*
COc1ccc(C)cc1NC(=O)NCCn1nnc2cc(S(=O)(=O)N(C)C)ccc21 | x | -5% | x | x | -6%
COc1ccc(-c2nn(C)c3sc(C(=O)N4CCN(c5cc(Cl)ccc5C)CC4)cc23)cc1OC | x | -1% | x | x | -1%
CCCC1=C(C(=O)OCC)C(c2ccco2)C(C#N)=C(N)O1 (stereo not given) | 0% | -8% | -21% | 5% | 32µM*
COc1ccc(CN2CCNC(=O)C2CC(=O)N(C)CC2CCOCC2)cc1OC (stereo not given) | 10% | 4% | 24% | -4% | u
Cc1c(C#N)c(NC(=O)CCl)n(Cc2ccccc2)c1C | -3% | -1% | -28% | 0% | 3.2µM*
O=C(Nc1cccnc1)c1ccc(NS(=O)(=O)c2cc([N+](=O)[O-])ccc2Cl)cc1 | 0% | 6% | -44% | -4% | 32µM*
CCN(CC)CCN(C(=O)c1cccc(N2C(=O)CCC2=O)c1)c1nc2cc3c(cc2s1)OCO3 | -3% | 1% | -8% | 2% | -30%
COc1cccc(-c2nc(-c3ccc(-c4ccccc4)nc3OC)no2)c1 | x | 0% | x | x | 4%
CCOCCCNC(=O)C1CCC(CNS(=O)(=O)c2ccc(NC(C)=O)cc2)CC1 (stereo not given) | x | 7% | x | x | 25%
Nc1ccc2ccc3cccc[n+]3c2c1 | -1% | -14% | -7% | -6% | 32µM*
CCOC(=O)c1cc(-c2ccc(Cl)cc2)nc2c1c(C)nn2CCC#N | 5% | 9% | -3% | -9% | 8%
Cc1ccc2c(c1)N=C(c1ccccc1)CC(C(Cl)Cl)=N2 | -13% | -1% | -27% | 60% | 16µM*
O=C(CC(=O)c1ccccc1)Nc1ccc(Cl)cc1 | -21% | 1% | -35% | 7% | 32µM*
O=C1C(Cl)=C(N2CCOCC2)C(=O)N1c1ccccc1F | -1% | 6% | -5% | 15% | 40µM*
O=C(Nc1cccc(-c2nc3cc(Cl)ccc3o2)c1)c1ccc(F)cc1 | x | -1% | x | x | u
COCc1cc(=O)n2[nH]c(-c3ccco3)cc2n1 | 1% | -7% | -6% | 29% | -11%
